Columns and labels:
Assay in all cases: log2 ratio of Biotin-Ahx-Ub-VS probe labelling (fragment/DMSO); higher = less target engagement (more negative = stronger competition), active = hit call of the paper (q ≤ 0.05, log2 ratio ≤ -1)
Details in all cases: compound concentration: 200 uM; treatment time: 3 h
USP34 = USP34 (UniProt Q70CQ2)
Method in brief: (§1)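 Average log2 ratios of fragment over vehicle were obtained by unpaired t-test from global-median-normalised Spectronaut label-free quantities. Proteins with ≥2 unique peptides were included. HEK293T lysate (495 µg per sample) was treated in triplicate with fragment at 200 µM or vehicle for 3 h, then with Biotin-Ahx-Ub-VS at 0.5 µM final for 1 h, and labelled DUBs were NeutrAvidin-enriched and run by diaPASEF LC-MS/MS.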

USP36 = target: T1, USP36 (UniProt Q9P275)
T1 sequence (whole entry): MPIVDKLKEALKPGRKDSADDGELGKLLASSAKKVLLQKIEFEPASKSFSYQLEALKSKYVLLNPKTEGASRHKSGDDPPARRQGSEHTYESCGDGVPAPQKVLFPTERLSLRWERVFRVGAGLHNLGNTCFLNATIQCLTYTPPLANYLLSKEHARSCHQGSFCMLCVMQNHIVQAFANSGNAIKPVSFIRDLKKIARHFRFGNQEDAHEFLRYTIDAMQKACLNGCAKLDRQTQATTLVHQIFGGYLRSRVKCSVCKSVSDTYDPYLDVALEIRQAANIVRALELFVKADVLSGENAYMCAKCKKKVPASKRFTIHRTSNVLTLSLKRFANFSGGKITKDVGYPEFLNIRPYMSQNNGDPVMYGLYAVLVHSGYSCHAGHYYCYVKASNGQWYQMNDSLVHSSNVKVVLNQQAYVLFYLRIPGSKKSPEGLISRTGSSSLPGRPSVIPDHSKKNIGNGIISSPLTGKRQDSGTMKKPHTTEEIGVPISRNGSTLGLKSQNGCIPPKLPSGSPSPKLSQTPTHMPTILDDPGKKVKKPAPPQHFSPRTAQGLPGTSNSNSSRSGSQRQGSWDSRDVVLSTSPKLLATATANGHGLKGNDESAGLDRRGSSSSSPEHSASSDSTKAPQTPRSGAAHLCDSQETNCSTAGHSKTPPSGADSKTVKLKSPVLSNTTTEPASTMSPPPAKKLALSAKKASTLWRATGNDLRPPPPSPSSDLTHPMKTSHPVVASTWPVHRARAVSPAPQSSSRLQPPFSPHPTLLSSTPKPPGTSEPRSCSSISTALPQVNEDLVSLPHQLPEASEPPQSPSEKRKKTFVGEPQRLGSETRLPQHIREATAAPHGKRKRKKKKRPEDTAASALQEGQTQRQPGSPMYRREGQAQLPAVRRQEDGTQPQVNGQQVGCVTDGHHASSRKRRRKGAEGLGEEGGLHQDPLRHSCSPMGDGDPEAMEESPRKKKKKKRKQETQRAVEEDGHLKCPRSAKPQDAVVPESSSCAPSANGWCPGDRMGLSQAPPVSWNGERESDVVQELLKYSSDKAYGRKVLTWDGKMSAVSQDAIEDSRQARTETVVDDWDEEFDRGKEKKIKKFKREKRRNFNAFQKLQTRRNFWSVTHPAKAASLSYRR
Method in brief: as §1

USP38 = target: T2, USP38 (UniProt Q8NB14)
T2 sequence (whole entry): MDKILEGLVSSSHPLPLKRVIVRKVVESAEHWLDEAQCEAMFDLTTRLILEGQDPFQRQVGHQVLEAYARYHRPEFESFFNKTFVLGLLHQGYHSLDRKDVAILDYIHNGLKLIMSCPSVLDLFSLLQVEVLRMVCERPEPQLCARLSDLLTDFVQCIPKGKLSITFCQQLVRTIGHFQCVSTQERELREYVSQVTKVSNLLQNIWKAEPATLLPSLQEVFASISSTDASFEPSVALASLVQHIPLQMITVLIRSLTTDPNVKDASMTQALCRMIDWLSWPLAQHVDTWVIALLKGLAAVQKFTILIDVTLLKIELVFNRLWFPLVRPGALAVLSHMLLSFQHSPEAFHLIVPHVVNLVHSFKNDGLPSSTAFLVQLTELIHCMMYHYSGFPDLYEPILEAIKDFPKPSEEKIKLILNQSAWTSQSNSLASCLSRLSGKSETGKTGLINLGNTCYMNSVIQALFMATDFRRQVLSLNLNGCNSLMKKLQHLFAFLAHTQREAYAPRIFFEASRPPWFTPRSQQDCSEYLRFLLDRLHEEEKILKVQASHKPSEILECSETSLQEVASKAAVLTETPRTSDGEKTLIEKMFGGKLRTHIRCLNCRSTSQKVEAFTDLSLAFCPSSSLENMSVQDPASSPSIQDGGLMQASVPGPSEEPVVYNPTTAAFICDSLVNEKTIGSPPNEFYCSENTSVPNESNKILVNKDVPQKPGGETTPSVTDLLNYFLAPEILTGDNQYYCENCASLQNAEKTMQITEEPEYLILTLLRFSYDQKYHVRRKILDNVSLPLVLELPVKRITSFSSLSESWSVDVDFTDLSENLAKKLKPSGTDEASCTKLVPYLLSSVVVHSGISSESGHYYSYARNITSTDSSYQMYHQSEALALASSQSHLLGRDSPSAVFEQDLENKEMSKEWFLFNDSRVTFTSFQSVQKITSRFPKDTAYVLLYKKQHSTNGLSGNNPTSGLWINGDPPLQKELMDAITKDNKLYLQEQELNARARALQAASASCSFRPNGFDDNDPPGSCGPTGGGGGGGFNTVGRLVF
Method in brief: as §1

USP39 = target: T3, USP39 (UniProt Q53GS9)
T3 sequence (whole entry): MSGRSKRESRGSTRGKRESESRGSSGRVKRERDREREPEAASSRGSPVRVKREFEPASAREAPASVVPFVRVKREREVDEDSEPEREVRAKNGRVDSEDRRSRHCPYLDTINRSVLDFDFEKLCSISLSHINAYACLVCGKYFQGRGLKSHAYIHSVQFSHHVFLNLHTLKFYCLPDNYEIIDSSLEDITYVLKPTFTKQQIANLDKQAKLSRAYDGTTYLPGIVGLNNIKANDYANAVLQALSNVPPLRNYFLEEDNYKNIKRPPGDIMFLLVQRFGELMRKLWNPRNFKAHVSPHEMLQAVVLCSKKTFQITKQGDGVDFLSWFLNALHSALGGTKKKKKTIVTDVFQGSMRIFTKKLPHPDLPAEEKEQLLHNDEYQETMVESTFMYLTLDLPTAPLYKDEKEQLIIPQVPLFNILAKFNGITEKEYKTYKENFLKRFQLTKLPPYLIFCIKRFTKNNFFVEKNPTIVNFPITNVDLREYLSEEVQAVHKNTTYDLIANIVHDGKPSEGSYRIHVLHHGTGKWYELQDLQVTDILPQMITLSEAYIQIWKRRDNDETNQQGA
Method in brief: as §1

USP4 = target: T4, USP4 (UniProt Q13107)
T4 sequence (whole entry): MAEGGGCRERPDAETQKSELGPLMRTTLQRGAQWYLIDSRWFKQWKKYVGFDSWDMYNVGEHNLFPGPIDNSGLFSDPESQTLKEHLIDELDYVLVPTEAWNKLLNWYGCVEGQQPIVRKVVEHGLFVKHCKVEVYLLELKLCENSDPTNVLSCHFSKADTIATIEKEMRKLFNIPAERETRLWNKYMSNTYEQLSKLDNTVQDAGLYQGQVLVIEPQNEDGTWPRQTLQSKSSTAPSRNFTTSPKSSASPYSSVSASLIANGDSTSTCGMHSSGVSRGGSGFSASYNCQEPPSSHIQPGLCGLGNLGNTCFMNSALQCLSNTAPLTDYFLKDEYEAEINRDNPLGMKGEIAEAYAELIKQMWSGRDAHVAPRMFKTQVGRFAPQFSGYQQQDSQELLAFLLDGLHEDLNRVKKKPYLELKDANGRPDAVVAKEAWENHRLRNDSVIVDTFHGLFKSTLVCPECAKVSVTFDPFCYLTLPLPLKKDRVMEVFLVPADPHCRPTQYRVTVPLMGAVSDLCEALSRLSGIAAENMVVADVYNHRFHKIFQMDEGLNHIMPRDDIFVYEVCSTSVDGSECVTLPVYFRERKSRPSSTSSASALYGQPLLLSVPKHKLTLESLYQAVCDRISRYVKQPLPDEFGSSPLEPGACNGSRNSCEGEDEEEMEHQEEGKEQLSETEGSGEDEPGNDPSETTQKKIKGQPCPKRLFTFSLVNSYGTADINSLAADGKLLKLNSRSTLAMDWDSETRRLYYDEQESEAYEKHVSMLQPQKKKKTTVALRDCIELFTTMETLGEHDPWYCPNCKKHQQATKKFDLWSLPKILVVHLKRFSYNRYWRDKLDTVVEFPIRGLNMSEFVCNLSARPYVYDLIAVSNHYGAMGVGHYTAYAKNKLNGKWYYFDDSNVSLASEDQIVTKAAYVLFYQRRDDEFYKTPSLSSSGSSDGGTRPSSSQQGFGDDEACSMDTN
Method in brief: as §1

Measured: log2 ratio of Biotin-Ahx-Ub-VS probe labelling

Chain of USP34 (Q70CQ2 whole entry, the tested form may be a part): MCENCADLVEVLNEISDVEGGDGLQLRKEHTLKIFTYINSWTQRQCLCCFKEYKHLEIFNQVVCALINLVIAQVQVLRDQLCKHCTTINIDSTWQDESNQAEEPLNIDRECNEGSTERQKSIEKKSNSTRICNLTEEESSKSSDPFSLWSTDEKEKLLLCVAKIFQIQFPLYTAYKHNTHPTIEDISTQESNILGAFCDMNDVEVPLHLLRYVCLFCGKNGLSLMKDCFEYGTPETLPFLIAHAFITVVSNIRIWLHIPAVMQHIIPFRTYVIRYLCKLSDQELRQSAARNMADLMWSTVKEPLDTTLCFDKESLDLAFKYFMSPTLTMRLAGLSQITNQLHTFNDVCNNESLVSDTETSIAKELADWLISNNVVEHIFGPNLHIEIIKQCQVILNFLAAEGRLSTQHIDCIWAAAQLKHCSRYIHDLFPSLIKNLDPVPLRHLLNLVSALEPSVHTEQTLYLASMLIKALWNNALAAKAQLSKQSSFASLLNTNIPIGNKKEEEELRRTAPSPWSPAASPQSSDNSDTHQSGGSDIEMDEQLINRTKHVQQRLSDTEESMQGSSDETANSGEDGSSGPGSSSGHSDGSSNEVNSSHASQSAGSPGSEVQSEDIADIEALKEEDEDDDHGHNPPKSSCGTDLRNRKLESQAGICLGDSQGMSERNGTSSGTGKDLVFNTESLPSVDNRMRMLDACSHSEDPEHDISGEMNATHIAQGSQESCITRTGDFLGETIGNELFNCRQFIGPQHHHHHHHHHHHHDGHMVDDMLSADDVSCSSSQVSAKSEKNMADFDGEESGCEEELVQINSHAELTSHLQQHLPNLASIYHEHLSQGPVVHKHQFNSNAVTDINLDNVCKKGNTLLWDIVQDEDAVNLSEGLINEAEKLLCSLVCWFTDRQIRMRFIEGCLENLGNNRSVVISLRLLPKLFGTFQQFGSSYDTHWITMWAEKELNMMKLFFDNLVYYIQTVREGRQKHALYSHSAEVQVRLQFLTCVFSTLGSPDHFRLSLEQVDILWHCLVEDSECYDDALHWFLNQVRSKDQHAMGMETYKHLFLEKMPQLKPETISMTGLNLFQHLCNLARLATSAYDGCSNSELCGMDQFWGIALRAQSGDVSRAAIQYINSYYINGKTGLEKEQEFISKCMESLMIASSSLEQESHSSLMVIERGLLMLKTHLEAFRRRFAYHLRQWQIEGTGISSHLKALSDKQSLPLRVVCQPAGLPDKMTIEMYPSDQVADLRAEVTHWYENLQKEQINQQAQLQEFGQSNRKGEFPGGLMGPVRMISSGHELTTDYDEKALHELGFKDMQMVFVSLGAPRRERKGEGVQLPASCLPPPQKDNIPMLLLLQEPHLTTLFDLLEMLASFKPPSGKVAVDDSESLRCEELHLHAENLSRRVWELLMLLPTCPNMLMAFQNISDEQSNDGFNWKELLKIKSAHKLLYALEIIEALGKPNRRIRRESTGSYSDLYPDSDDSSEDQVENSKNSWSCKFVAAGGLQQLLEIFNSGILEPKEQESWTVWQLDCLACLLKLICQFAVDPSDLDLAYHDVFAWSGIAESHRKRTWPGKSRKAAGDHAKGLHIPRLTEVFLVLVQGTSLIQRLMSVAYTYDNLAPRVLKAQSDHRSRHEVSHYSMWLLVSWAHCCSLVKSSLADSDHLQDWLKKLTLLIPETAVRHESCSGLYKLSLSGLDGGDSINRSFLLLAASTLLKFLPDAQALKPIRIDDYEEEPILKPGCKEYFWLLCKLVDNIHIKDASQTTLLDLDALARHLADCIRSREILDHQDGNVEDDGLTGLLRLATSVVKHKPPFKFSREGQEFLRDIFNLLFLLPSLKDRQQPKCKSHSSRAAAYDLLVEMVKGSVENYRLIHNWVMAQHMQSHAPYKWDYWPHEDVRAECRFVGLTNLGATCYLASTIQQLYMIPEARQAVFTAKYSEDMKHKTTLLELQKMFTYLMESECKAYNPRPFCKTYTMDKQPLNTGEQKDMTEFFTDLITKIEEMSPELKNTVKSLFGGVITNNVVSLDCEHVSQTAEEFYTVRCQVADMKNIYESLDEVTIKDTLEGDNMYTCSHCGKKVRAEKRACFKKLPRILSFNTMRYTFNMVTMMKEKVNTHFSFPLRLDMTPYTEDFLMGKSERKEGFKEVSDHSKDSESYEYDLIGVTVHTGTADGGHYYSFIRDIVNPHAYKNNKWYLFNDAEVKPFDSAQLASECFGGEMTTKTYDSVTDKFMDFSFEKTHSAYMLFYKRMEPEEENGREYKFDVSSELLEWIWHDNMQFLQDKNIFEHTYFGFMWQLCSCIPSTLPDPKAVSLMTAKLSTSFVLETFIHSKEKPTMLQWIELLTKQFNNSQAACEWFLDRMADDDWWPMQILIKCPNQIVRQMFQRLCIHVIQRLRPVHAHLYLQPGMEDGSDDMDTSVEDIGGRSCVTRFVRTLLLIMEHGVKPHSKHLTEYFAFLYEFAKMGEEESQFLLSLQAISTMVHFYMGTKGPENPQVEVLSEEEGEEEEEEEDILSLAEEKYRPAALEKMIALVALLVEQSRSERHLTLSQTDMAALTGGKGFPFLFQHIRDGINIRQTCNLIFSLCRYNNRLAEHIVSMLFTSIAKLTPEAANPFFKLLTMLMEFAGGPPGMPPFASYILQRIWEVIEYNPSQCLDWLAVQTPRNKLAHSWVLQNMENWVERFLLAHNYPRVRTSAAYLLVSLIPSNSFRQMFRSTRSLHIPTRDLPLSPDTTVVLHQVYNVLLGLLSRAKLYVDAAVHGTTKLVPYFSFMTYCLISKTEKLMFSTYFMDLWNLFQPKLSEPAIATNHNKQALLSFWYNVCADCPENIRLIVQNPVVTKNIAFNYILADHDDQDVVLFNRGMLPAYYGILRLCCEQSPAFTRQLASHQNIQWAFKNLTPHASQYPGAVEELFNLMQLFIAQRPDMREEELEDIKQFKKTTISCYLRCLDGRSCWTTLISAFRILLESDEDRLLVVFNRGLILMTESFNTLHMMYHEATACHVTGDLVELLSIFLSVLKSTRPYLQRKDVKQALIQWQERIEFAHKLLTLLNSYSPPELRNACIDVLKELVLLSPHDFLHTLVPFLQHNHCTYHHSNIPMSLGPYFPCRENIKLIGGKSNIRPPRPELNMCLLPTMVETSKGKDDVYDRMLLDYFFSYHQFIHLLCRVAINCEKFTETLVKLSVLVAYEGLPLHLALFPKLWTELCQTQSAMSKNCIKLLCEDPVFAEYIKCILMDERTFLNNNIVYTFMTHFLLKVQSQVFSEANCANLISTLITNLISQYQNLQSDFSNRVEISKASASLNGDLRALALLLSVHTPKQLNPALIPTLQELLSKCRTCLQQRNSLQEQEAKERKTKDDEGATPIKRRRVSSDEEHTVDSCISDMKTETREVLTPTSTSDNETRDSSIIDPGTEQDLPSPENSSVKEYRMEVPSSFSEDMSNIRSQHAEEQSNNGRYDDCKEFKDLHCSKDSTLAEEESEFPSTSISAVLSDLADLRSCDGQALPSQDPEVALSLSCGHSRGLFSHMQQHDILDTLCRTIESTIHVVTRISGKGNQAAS

Cl.O=C(CCl)NCCc1ncc(F)cc1F
inactive: USP34 -0.216 | USP36 -0.308 | USP38 -0.203 | USP39 -0.202 | USP4 0.0209

Reference: the supplement of paper PMC11732987, “Enantioselective OTUD7B fragment discovery through chemoproteomics screening and high-throughput optimisation” (Communications Chemistry, 2025)
